Test systems include DU-145 prostate; K-562 leukemia; MDA-MB-231 breast; RXF 393 renal; SF-268 CNS; SF-295 CNS; SF-539 CNS; UACC-257 melanoma; M14 melanoma; HCT-15 colon; HT29 colon; SNB-75 CNS; SNB-19 CNS; PC-3 prostate; SK-MEL-5 melanoma; UACC-62 melanoma; LOX IMVI melanoma; SK-MEL-28 melanoma; MALME-3M melanoma; U251 CNS.
Assay in all cases: NCI-60 one-dose screen, 48 h (100 = growth as untreated, 0 = no growth, -100 = all killed)
What all share (conditions): 10 µM unless noted

In PubChem BioAssay (NCI) one finds growth data, which are given here for 9 compounds.

Compounds without any hit were thinned out: in the full panel of roughly 83,000, 20% have a hit.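 Negative percent growth values reflect cell death: -40 means 40% of the cells present at the start died, and -100 means all died.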 Values without a mark were called inactive. The source made the active and inactive calls. How the source made its calls: active means growth percent below 10; inactive means the rest.

With `O=C(/C=C/c1ccc(B(O)O)cc1)/C=C/c1ccc(B(O)O)cc1`, the growth is 64.4% in the experiment with DU-145 prostate; 12.9% in the experiment on K-562 leukemia; 38.6% in the experiment with MDA-MB-231 breast; 10.2% with RXF 393 renal; 59.2% with SF-268 CNS; 89.8% in the experiment on SF-295 CNS. In addition, the growth in the experiment with SF-539 CNS was 21.6%; in the experiment on UACC-257 melanoma, 51.9%; with M14 melanoma it was 20.5%; with HCT-15 colon, 8.01% (active); in the experiment with HT29 colon it was -8.22% (active); in the experiment on SNB-75 CNS, 72.4%. The growth is 69% in the experiment on SNB-19 CNS; 57.1% with PC-3 prostate; 85.5% in the experiment with SK-MEL-5 melanoma; 13% in the experiment on UACC-62 melanoma; -36.5% (active) with LOX IMVI melanoma; 86.7% with SK-MEL-28 melanoma.

In the case of `O=C(NC(Cc1ccccc1)C(=O)CCl)OCc1ccccc1` (stereo not drawn), the growth is 93.5% in the experiment on DU-145 prostate; 13.7% in the experiment on K-562 leukemia; 72.4% with MALME-3M melanoma; 73.9% in the experiment with MDA-MB-231 breast; 63.2% in the experiment with SF-268 CNS; 62.4% with SF-539 CNS. Further, the growth is 87.2% with UACC-257 melanoma; 80.1% in the experiment with M14 melanoma; 58.6% in the experiment with HCT-15 colon; 53.6% in the experiment with HT29 colon; 83.7% in the experiment with SNB-75 CNS; 82.2% with SNB-19 CNS. The growth in the experiment with PC-3 prostate was 67.5%; in the experiment with SK-MEL-5 melanoma it was 75.9%; with UACC-62 melanoma, 68%; with LOX IMVI melanoma it was -7.12% (active); with SK-MEL-28 melanoma, 85.8%.

On to `N=S(=O)(NC(=O)c1ccc(Cl)cc1Cl)c1ccc(Br)s1` (stereo not drawn), for which the growth in the experiment with DU-145 prostate is 105%; in the experiment with K-562 leukemia it was 107%; in the experiment on MDA-MB-231 breast, 98.2%; in the experiment on RXF 393 renal, 91.7%; in the experiment on SF-268 CNS, 99.8%; with SF-295 CNS, 89.6%. Further, the growth is 91.7% with SF-539 CNS; 98.2% in the experiment with UACC-257 melanoma; 99.8% in the experiment with M14 melanoma; 82.4% with HCT-15 colon; 111% in the experiment on HT29 colon; 108% in the experiment with SNB-75 CNS. For the same compound, the growth is 85.5% in the experiment on SNB-19 CNS; 102% in the experiment on PC-3 prostate; 94.7% in the experiment with SK-MEL-5 melanoma; 112% in the experiment with UACC-62 melanoma; 98.1% in the experiment with LOX IMVI melanoma; 111% in the experiment with SK-MEL-28 melanoma.

As to `COC(=O)[C@H](C(C)C)n1c(=O)c2cc(OC)c(OC)cc2c2cnc3[nH]ccc3c21`, the growth with DU-145 prostate is 51.4%; with MALME-3M melanoma it was 85.1%; with MDA-MB-231 breast it was 48%; in the experiment with RXF 393 renal, -0.674% (active); in the experiment with SF-268 CNS, 45.6%; in the experiment with SF-295 CNS, 25.2%. Besides, the growth was 9.26% (active) in the experiment with SF-539 CNS; 78.7% in the experiment on UACC-257 melanoma; 76.1% in the experiment with M14 melanoma; 41.3% in the experiment with HCT-15 colon; 45.5% with HT29 colon; 13.2% in the experiment on SNB-75 CNS. Further, the growth was 77.7% in the experiment on SNB-19 CNS; 29.2% in the experiment on PC-3 prostate; 58.8% in the experiment with SK-MEL-5 melanoma; 22.3% in the experiment with UACC-62 melanoma; 28.2% with LOX IMVI melanoma; 62.2% in the experiment with SK-MEL-28 melanoma.

For the compound `C(=N\Nc1nnn(Cc2ccccc2)n1)/c1ccccc1`, the growth in the experiment with DU-145 prostate was 40%; with K-562 leukemia it was 29.3%; in the experiment with MALME-3M melanoma, 24.7%; in the experiment with MDA-MB-231 breast, 98.2%; with SF-268 CNS, 46.2%; in the experiment on SF-295 CNS, 31.2%. Further, the growth with SF-539 CNS is 41%; in the experiment with UACC-257 melanoma it was 43.9%; in the experiment on M14 melanoma it was 42%; with HCT-15 colon, 23.1%; in the experiment with HT29 colon it was 20.1%; with SNB-75 CNS, 75%. The growth with U251 CNS was 31.7%; in the experiment with PC-3 prostate, 51.9%; in the experiment on SK-MEL-5 melanoma, 32%; in the experiment with UACC-62 melanoma, 41.5%; in the experiment with LOX IMVI melanoma it was 48.8%; in the experiment on SK-MEL-28 melanoma, 45.4%.

Take `O=C1C=CC(Nc2ccccc2[N+](=O)[O-])C1Nc1ccccc1[N+](=O)[O-]` (stereo not drawn): the growth with DU-145 prostate was -69.1% (active); with K-562 leukemia, 5.11% (active); in the experiment on MALME-3M melanoma, -89.7% (active); with RXF 393 renal it was -96.4% (active); with SF-268 CNS it was 75.8%; with SF-295 CNS, 67.5%. In addition, the growth with SF-539 CNS was -93.6% (active); in the experiment with UACC-257 melanoma it was 28.7%; in the experiment with M14 melanoma, -68.9% (active); in the experiment on HCT-15 colon, -86.6% (active); with HT29 colon, -32.3% (active); in the experiment with SNB-75 CNS, 36.9%. For the same compound, the growth was 51.6% in the experiment on PC-3 prostate; 45% with SK-MEL-5 melanoma; -68.9% (active) in the experiment on UACC-62 melanoma; -97.3% (active) with LOX IMVI melanoma; -92.9% (active) in the experiment with SK-MEL-28 melanoma.

In the case of `O=[N+]([O-])c1cccc(C2CC(c3ccccc3)=Nc3ccccc3S2)c1` (stereo not drawn), the growth in the experiment with DU-145 prostate is 89.6%; in the experiment with K-562 leukemia, 12.2%; with MALME-3M melanoma it was 89.3%; in the experiment with MDA-MB-231 breast it was 97.3%; with SF-268 CNS, 91.4%; in the experiment on SF-539 CNS, 108%. Besides, the growth is 99.6% with UACC-257 melanoma; 102% in the experiment on M14 melanoma; 84.7% in the experiment on HCT-15 colon; 44.1% in the experiment on HT29 colon; 68.2% in the experiment with SNB-75 CNS; 87.2% in the experiment with SNB-19 CNS. Further, the growth was 77.4% in the experiment on PC-3 prostate; 94.8% in the experiment with SK-MEL-5 melanoma; 88.4% in the experiment with UACC-62 melanoma; 22.6% in the experiment on LOX IMVI melanoma; 96.4% in the experiment on SK-MEL-28 melanoma.

As to `COc1ccc2nc(NC(=O)c3cccnc3Nc3cc(OC)c(OC)c(OC)c3)sc2c1`, the growth with DU-145 prostate is -56.1% (active); with K-562 leukemia, 15.7%; with MDA-MB-231 breast, -9.82% (active); in the experiment on RXF 393 renal, -39.2% (active); in the experiment on SF-268 CNS it was -73.1% (active); with SF-295 CNS, 54.2%. For the same compound, the growth in the experiment with SF-539 CNS is -57.1% (active); with UACC-257 melanoma it was 49.9%; in the experiment with M14 melanoma it was 48.4%; in the experiment with HCT-15 colon it was 56.3%; with HT29 colon it was 11.9%; with SNB-75 CNS, 14.1%. The growth was 26.4% in the experiment on SNB-19 CNS; 15.5% with SK-MEL-5 melanoma; 57.2% in the experiment on UACC-62 melanoma; 37.1% in the experiment with LOX IMVI melanoma; 24.1% in the experiment with SK-MEL-28 melanoma.

For the compound `CCN(CC)CC(C)(C)C(=O)/C=C/c1ccccc1`, the growth in the experiment on DU-145 prostate is 8.96% (active); in the experiment on K-562 leukemia it was 6.77% (active); in the experiment on MALME-3M melanoma, 37.4%; with RXF 393 renal, 30.3%; in the experiment with SF-268 CNS it was 91.3%; in the experiment with SF-295 CNS it was 87.6%. The growth was 28.8% in the experiment with SF-539 CNS; 65.9% in the experiment with UACC-257 melanoma; 31.9% with M14 melanoma; 21.2% in the experiment on HCT-15 colon; 49% in the experiment with HT29 colon; 81.6% with SNB-75 CNS. Further, the growth in the experiment on U251 CNS is 86.4%; in the experiment on PC-3 prostate it was 69%; in the experiment with SK-MEL-5 melanoma it was 81.9%; with UACC-62 melanoma, 39.8%; in the experiment on LOX IMVI melanoma, -2.72% (active); in the experiment on SK-MEL-28 melanoma, 67.8%.
